These sequences were tested on FXR:RXRa (NR concentration 270 nM, RXRa partner concentration 90 nM) (assay: PBM binding z-score (relative to random genomic background probes); higher = stronger binding; sequences stand for … in GC…GCGATTGACAGCGTAGAATGAAGG).
Method in brief: (§1)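 Custom Agilent 4×180K protein-binding microarrays carried double-stranded probes, each with a 34-nt variable region. These regions held direct-repeat seeds, single-nucleotide variants, half-site ablations and random human genomic background sequences. Ligand-free nuclear receptor dimers were incubated on the arrays for 1 h, antibodies against each partner (one per run) detected binding, and scanned fluorescence was regression-normalized. Binding z-scores take the random background probes as reference.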
For TTACCAAGGTGAAAGTCGTTGATCCCTCTGTAGA, the PBM binding z-score was 0.729. GTACGAAGGTGAATAGGTCGTTGATGAGTAGGCG gave a PBM binding z-score of 0.531. For TGTTGTAGATCAACAGGAGGTTAAGAAAGATCGA, the PBM binding z-score was 0.0129. For TCATATAGGTAAATGCTAGGTGAGAGTCCGATCT, the PBM binding z-score was -0.733. Work on GATACAGTGTCAGCTAGAGGCCAGAGTATGGAAA yielded a PBM binding z-score of -0.507. CCTACTGGGACACGAAAGGTCATTGATTCAGTGA gave a PBM binding z-score of 3.84. For TCTCGGAGGACACGAGAGGTCAGAGCTCGACATC, the PBM binding z-score was 2.17. CGTCGAAGGTCAAAGGTCAGTGAAGAGATGACGG gave a PBM binding z-score of 8.44. TCTACAGGGTCAAAGGCCAGAGTACGAATGTCGA was tested, and the PBM binding z-score was 7.34. TCTAGCAGGCCAGAGGATCACTCAAGAGGTACGG gave a PBM binding z-score of -0.551. With CCTACTGGGCCAAAGGTTATTGATTCCAATGCTC the PBM binding z-score was 0.648. CGTCCAAGGTCAATGGTAGGTCAGTGAAAGCATT was tested, and the PBM binding z-score was 6.69. For TCTCGGAGGAGACGAAAGGTCAGAGCTCGACATC, the PBM binding z-score was 2.04. TGAATGAGTTTATAAGATCAGGGAACGTTGCAAA gave a PBM binding z-score of -0.262. Work on ATCTCTAGGTAAAGATAGTTCGGTGAATGCAAAT yielded a PBM binding z-score of 0.128. AGAACGAGGGCACGCTGAGTTGAAAGCAGAGTAG was tested, and the PBM binding z-score was 0.945. Sequence TGAATGAGGTTATACGATCAGGGAACGTTGCAAA has a PBM binding z-score of 1.76. TGAATGAGATTAAAGATCAGGGAACGTGGCGTCG gave a PBM binding z-score of -0.229. For GATACAGGGTCACCTAGAGGCCAGAGTATGGAAA, the PBM binding z-score was 6.92. Work on CTGGAAAGGTCGTGCTCAGGTGAGTATACCAAAC yielded a PBM binding z-score of 5.25. For TTACCAAGGTGTAAGGTCGTTGATGCACGCCTTG, the PBM binding z-score was 0.533. For CGTCAAAGTTCAACTAAGGTACCGTAAAGCACGC, the PBM binding z-score was 7.12. CGTCCAAGGTCAAGGTTAGTGAAAGAGACTCGAA gave a PBM binding z-score of 6.97. With TCTGCTAGATCAGTTGGTCAGCTAACGAGCTGCC the PBM binding z-score was -2.98. In the case of TCATATAGTTAAATGCTAGGTGAAAGTCCGATCT, the PBM binding z-score is reported as 0.982. For CCAACTGGGGCATAAGGTTACCATAAGCCAGCCC, the PBM binding z-score was 0.142. In the case of ATCTCTAGGTAACAAGTGCAGTGAAAGAGAGGAC, the PBM binding z-score is reported as 0.0619. With GCATATAGGTAAAACAAGGTGAAAGTCCGATTGT the PBM binding z-score was 1.15. In the case of TTACCAAGGTGAAAGGCCGTTGATGCACGCCTTG, the PBM binding z-score is reported as 0.494. CCTATTAGTTGACCAGAAGGGCAACCGAAGCTCG gave a PBM binding z-score of 0.545. TCTCGGAGGACACGAAGATCAGAGCTTTCCAGAG was tested, and the PBM binding z-score was 0.203. TCTGCTAGGTCAACGATGGTCAGCCAATCTGCTA gave a PBM binding z-score of 3.5. CCGACTGGGGCATAAGGTTACGATAAGCCAGCCC showed a PBM binding z-score of 0.452. In the case of ACTAGCAGGCCAAGGGTCACCCAAGATTAGTCCG, the PBM binding z-score is reported as 3.24. In the case of ACTTACGGGTCAACGAGGTAATAGCACGCGTATA, the PBM binding z-score is reported as 6.86. Sequence GCTACCAGGCCATTTGGGTCACTCAATGACGGGC has a PBM binding z-score of 0.22. Work on TCGAGTAGGTTAGTCGGGGCATTCATCCAACATA yielded a PBM binding z-score of 0.0168. Work on CGAACTAGCTCAGAACAGGACAGTGAAGGATGAT yielded a PBM binding z-score of -0.682. TCATATAGGTAAAGGCGAAAGTCGAACGATATGA showed a PBM binding z-score of 0.173.

Each sequence was assayed on LXRa:RXRa (NR concentration 270 nM, RXRa partner concentration 90 nM) in the same assay as above.
Method in brief: as §1
For TTACCAAGGTGAAAGTCGTTGATCCCTCTGTAGA, the PBM binding z-score was 0.757. In the case of GTACGAAGGTGAATAGGTCGTTGATGAGTAGGCG, the PBM binding z-score is reported as 0.661. In the case of TGTTGTAGATCAACAGGAGGTTAAGAAAGATCGA, the PBM binding z-score is reported as 0.966. With TCATATAGGTAAATGCTAGGTGAGAGTCCGATCT the PBM binding z-score was 0.512. GATACAGTGTCAGCTAGAGGCCAGAGTATGGAAA showed a PBM binding z-score of -0.554. CCTACTGGGACACGAAAGGTCATTGATTCAGTGA was tested, and the PBM binding z-score was 4.83. TCTCGGAGGACACGAGAGGTCAGAGCTCGACATC gave a PBM binding z-score of 3.37. Sequence CGTCGAAGGTCAAAGGTCAGTGAAGAGATGACGG has a PBM binding z-score of 6.95. For TCTACAGGGTCAAAGGCCAGAGTACGAATGTCGA, the PBM binding z-score was 4.67. In the case of TCTAGCAGGCCAGAGGATCACTCAAGAGGTACGG, the PBM binding z-score is reported as -0.271. With CCTACTGGGCCAAAGGTTATTGATTCCAATGCTC the PBM binding z-score was 1.32. With CGTCCAAGGTCAATGGTAGGTCAGTGAAAGCATT the PBM binding z-score was 5.38. TCTCGGAGGAGACGAAAGGTCAGAGCTCGACATC gave a PBM binding z-score of 2.95. For TGAATGAGTTTATAAGATCAGGGAACGTTGCAAA, the PBM binding z-score was -0.382. Sequence ATCTCTAGGTAAAGATAGTTCGGTGAATGCAAAT has a PBM binding z-score of 1.18. AGAACGAGGGCACGCTGAGTTGAAAGCAGAGTAG was tested, and the PBM binding z-score was 0.542. TGAATGAGGTTATACGATCAGGGAACGTTGCAAA gave a PBM binding z-score of 1.37. TGAATGAGATTAAAGATCAGGGAACGTGGCGTCG was tested, and the PBM binding z-score was -0.065. In the case of GATACAGGGTCACCTAGAGGCCAGAGTATGGAAA, the PBM binding z-score is reported as 4.72. With CTGGAAAGGTCGTGCTCAGGTGAGTATACCAAAC the PBM binding z-score was 3.35. Work on TTACCAAGGTGTAAGGTCGTTGATGCACGCCTTG yielded a PBM binding z-score of 0.628. CGTCAAAGTTCAACTAAGGTACCGTAAAGCACGC showed a PBM binding z-score of 6.16. In the case of CGTCCAAGGTCAAGGTTAGTGAAAGAGACTCGAA, the PBM binding z-score is reported as 5.24. TCTGCTAGATCAGTTGGTCAGCTAACGAGCTGCC gave a PBM binding z-score of -0.794. TCATATAGTTAAATGCTAGGTGAAAGTCCGATCT was tested, and the PBM binding z-score was 0.66. With CCAACTGGGGCATAAGGTTACCATAAGCCAGCCC the PBM binding z-score was 1.69. ATCTCTAGGTAACAAGTGCAGTGAAAGAGAGGAC gave a PBM binding z-score of 0.181. Sequence GCATATAGGTAAAACAAGGTGAAAGTCCGATTGT has a PBM binding z-score of 2.03. TTACCAAGGTGAAAGGCCGTTGATGCACGCCTTG gave a PBM binding z-score of 0.431. CCTATTAGTTGACCAGAAGGGCAACCGAAGCTCG gave a PBM binding z-score of 0.559. In the case of TCTCGGAGGACACGAAGATCAGAGCTTTCCAGAG, the PBM binding z-score is reported as -0.201. TCTGCTAGGTCAACGATGGTCAGCCAATCTGCTA was tested, and the PBM binding z-score was 2.9. Sequence CCGACTGGGGCATAAGGTTACGATAAGCCAGCCC has a PBM binding z-score of 0.99. With ACTAGCAGGCCAAGGGTCACCCAAGATTAGTCCG the PBM binding z-score was 2.98. Sequence ACTTACGGGTCAACGAGGTAATAGCACGCGTATA has a PBM binding z-score of 4.42. GCTACCAGGCCATTTGGGTCACTCAATGACGGGC was tested, and the PBM binding z-score was 0.0663. TCGAGTAGGTTAGTCGGGGCATTCATCCAACATA was tested, and the PBM binding z-score was -0.035. CGAACTAGCTCAGAACAGGACAGTGAAGGATGAT showed a PBM binding z-score of -0.642. TCATATAGGTAAAGGCGAAAGTCGAACGATATGA gave a PBM binding z-score of 0.402.

From the supplement of paper PMC6555819
